Structures are written as SMILES. Calls of active or inactive are those of the source.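 Rule for the calls, unless noted: active = percent response above 42, roughly 3 SD of non-fluorescent test compounds; inactive = the rest.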

The source of these data is PubChem BioAssay.

The nature of experiment [1]: inhibitors of CD8+ T cell-vesicle binding, pilot screen, LFA-1/ICAM-1 modulator project, MLPCN validation set, flow cytometry (AID 2523;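 active = response below a set limit, under 55% cells CD8-positive and vesicle-bound, and CD8 cells' 90th-percentile brightness under 279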;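 for vesicle binding response: mean PE anti-B7-1 fluorescence of CD8+ cells relative to row control; 100% = QL9-loaded vesicles with DMSO vehicle in the same plate row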). The following applies: 2C mouse CD8+ T cells, at 7 µM, stronger effect = lower value; double positive events: measured here: CD8+/vesicle+ event percentage.
In experiment [2] the target is Integrin beta-1 (Homo sapiens) + Integrin alpha-4 (Homo sapiens) (UniProt P13612+P05556). Kind of experiment: inhibition of HUTS-21 binding to VLA-4, pilot screen, VLA-4 allosteric modulator project, U937 cells, HUTS-21 mAb, flow cytometry, validation set (AID 2674;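 active = inhibition above 50%, about 3 SD of the validation set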;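 note: antibody binding induced by the VLA-4 ligand LDV present at three times its Kd; 0% = LDV ligand with antibody and no compound and 100% = antibody without LDV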). Particulars: HUTS-21 LIBS mAb binding, at 6.7 µM, stronger effect = higher value, binding induced by LDV ligand. In general terms: A flow cytometer gives signals particle by particle.
Sequence of Integrin beta-1 (Homo sapiens) + Integrin alpha-4 (Homo sapiens) (P05556 whole entry, looked up): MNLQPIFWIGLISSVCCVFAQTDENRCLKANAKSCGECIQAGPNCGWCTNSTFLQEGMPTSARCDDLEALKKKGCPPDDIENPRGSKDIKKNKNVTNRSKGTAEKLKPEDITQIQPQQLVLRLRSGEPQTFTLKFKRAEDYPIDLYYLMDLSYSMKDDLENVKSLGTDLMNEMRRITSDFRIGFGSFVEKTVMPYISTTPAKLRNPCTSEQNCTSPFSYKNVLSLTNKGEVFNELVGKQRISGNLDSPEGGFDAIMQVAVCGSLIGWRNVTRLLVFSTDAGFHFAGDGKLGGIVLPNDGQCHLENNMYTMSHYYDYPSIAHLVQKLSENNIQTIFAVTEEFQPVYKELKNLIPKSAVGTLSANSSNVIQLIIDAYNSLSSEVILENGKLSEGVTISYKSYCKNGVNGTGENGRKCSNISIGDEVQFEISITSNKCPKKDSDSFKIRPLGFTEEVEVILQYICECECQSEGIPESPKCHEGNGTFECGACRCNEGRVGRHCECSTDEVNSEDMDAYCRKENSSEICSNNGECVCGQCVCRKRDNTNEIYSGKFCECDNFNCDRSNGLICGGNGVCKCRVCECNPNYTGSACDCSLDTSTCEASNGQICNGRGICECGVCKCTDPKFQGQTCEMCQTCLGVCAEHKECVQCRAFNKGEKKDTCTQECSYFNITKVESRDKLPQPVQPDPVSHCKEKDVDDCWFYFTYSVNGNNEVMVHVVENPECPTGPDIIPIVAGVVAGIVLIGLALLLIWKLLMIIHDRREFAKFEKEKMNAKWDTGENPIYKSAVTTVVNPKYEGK
Sequence of Integrin beta-1 (Homo sapiens) + Integrin alpha-4 (Homo sapiens) (P13612 whole entry, looked up): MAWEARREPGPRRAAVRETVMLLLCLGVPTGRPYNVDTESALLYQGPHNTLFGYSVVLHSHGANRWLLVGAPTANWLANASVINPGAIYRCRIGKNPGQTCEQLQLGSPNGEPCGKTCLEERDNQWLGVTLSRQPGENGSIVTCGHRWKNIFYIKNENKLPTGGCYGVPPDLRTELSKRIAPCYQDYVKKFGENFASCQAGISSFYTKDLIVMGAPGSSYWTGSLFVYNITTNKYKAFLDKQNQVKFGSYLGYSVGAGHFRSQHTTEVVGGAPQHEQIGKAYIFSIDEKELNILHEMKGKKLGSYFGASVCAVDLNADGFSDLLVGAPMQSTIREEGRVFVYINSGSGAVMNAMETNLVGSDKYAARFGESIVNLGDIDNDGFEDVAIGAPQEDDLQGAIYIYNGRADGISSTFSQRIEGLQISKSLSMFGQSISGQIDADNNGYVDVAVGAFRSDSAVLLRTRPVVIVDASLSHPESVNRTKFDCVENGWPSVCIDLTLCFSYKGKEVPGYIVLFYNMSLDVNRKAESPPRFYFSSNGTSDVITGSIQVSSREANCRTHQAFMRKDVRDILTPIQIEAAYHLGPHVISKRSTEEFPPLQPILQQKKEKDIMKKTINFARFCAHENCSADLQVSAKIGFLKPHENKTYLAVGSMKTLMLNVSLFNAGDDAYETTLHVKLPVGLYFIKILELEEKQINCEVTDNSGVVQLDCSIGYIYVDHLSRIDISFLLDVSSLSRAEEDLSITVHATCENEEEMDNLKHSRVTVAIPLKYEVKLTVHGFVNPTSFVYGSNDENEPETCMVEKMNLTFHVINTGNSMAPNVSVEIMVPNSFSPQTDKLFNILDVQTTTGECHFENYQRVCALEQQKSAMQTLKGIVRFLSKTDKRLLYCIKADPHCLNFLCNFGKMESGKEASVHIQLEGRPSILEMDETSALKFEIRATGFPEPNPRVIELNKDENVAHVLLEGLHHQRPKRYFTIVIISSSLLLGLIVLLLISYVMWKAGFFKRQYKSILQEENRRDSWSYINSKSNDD

Experiment [3] is described as follows: superoxide lowering in aged yeast cells, pilot screen, validation compound set (AID 2706;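 active = superoxide response below 65% of plate, a cut near 3 SD across the whole screen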;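 note: yeast exposed to compound for one week at 30 degrees C before staining; 100% = mean of all compound wells on the same plate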). The following applies: S. cerevisiae aging, superoxide DHE fluorescence; at 10 µM, stronger effect = lower value.
Experiment [4] addresses Beta-adrenergic receptor kinase 1 (Homo sapiens) (UniProt P25098). In words: GRK2 binders displacing RNA aptamer, biochemical, validation, human GRK2, bead flow cytometry (AID 488806;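 active = aptamer binding inhibition above 30%, about 3 SD of noise from non-fluorescent compounds; inactive = inhibition at or below 30%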). Particulars: bead-bound GRK2, FAM-aptamer displacement, at 10 µM, stronger effect = higher value.
Experiment [5] deals with Beta-2 adrenergic receptor (Homo sapiens) (UniProt P07550). Kind of experiment: beta2AR agonists driving receptor internalization, pilot screen, cell-based, FAP fluorogen, flow cytometry, validation set (AID 504459).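 Note: agonist-driven loss of surface beta2AR via internalization measured by FAP dye flow cytometry.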 The following applies: Am2.2-beta2AR cells, FAP surface receptor flow cytometry; at 10 µM; stronger effect = higher value.
Sequence of Beta-2 adrenergic receptor (Homo sapiens) (P07550 whole entry, looked up): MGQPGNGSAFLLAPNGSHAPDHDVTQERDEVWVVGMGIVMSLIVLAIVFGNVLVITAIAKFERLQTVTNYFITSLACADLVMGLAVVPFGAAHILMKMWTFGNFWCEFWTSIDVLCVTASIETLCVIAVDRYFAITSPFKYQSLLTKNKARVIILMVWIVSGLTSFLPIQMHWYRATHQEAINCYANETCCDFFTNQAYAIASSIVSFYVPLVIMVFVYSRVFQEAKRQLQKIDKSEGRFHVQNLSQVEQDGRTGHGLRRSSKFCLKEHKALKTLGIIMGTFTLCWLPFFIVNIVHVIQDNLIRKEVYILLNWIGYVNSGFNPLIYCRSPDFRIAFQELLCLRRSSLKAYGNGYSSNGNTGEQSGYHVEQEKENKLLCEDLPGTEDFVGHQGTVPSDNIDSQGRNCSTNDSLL
In experiment [6] the target is AP-2 complex subunit beta (Homo sapiens) (UniProt P63010). Kind of experiment: inhibitors of arrestin peptide binding to AP2, pilot screen, biochemical, validation set, GST-AP2 beads, flow cytometry (AID 504541;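 active = inhibition above 54%, about 3 SD of non-fluorescent compounds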;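 note: AP2 carries R879A mutation and is captured from E. coli lysate; bead-bound FITC arrestin peptide fluorescence measuring arrestin peptide binding to AP2; 0% = DMSO wells and 100% = excess unlabeled arrestin peptide control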). The following applies: FITC arrestin peptide, at 10 µM, stronger effect = higher value, AP2 beta2 appendage fragment, R879A mutant.
Sequence of AP-2 complex subunit beta (Homo sapiens) (P63010 whole entry, looked up, the tested form may be a part, one chain of several): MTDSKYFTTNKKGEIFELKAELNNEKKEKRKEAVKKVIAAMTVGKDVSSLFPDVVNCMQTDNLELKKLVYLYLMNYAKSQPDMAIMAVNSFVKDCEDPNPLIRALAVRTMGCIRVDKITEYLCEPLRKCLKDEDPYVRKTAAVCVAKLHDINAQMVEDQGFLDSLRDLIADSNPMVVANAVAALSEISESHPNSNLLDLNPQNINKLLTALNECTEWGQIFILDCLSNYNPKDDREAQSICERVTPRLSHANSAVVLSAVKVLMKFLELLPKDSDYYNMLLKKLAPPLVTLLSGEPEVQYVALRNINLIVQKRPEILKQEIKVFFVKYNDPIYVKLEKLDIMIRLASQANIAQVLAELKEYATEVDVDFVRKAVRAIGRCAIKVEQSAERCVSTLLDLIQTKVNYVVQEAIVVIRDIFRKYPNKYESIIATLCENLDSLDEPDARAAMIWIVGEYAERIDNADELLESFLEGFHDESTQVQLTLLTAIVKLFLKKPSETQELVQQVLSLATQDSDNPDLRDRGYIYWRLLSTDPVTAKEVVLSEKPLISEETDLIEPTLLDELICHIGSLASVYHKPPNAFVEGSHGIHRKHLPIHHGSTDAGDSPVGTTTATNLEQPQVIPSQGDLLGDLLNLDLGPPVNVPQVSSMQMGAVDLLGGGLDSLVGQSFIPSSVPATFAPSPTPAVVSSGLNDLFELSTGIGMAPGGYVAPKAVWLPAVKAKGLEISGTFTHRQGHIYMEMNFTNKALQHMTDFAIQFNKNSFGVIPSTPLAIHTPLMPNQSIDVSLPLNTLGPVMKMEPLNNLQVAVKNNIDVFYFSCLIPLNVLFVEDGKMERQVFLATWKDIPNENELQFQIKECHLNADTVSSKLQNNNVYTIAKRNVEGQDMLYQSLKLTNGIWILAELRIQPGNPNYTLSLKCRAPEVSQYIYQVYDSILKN
The nature of experiment [7]: yeast V-ATPase proton transport modulators, S. cerevisiae, pHLuorin, HTS validation (AID 504600; in the data active = response above about 15%;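 note: plate controls were DMSO for no effect and reference compound for full effect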). The following applies: S. cerevisiae pHLuorin cytosolic pH, at 10 µM, stronger effect = higher value.
In experiment [8] the test system is anti-desmoglein-3 scFv antibody binding to human DSG3. Kind of experiment: inhibitors of anti-DSG3 scFv binding to DSG3, pilot screen, biochemical, validation compound set, bead-based, flow cytometry (AID 588368;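 active = binding below the plate cutoff, the plate median minus 3 SD, with a reading above zero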;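 note: signal is the median channel fluorescence of bead-bound GFP antibody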). The following applies: Protein G beads, DSG3-Fc, scFv-GFP binding, at 10 µM, stronger effect = lower value.
Experiment [9] in a line: inhibitors of fungal efflux pumps CDR1, CDR2, MDR1, pilot screen, validation compound set, multiplex, phenotypic (AID 588506;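 active = efflux inhibition above 0.42, the validation set average plus 4 SD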;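 note: Nile Red retained in cells so higher fluorescence means more efflux inhibition; 0 = negative control wells and 1 = enniatin B 25 µM full block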). Particulars: S. cerevisiae pump-expressing triplex, Nile Red efflux flow cytometry; at 10 µM; stronger effect = higher value; the pumps come from Candida albicans.
In experiment [10] the target is ATP-binding cassette sub-family B member 6 (Homo sapiens) (UniProt Q9NP58). Kind of experiment: ABCB6 transporter inhibitors, pilot screen, K562-ABCB6 cells, flow cytometry, validation set (AID 588550;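 active = inhibition above the screen-wide mean plus 3 SD, about 51%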;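 note: 0% = DMSO wells and 100% = benzethonium chloride 70 µM positive control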). Particulars: K562-ABCB6 porphyrin accumulation, 1 h, at 10 µM, stronger effect = higher value.
Sequence of ATP-binding cassette sub-family B member 6 (Homo sapiens) (Q9NP58 whole entry, looked up): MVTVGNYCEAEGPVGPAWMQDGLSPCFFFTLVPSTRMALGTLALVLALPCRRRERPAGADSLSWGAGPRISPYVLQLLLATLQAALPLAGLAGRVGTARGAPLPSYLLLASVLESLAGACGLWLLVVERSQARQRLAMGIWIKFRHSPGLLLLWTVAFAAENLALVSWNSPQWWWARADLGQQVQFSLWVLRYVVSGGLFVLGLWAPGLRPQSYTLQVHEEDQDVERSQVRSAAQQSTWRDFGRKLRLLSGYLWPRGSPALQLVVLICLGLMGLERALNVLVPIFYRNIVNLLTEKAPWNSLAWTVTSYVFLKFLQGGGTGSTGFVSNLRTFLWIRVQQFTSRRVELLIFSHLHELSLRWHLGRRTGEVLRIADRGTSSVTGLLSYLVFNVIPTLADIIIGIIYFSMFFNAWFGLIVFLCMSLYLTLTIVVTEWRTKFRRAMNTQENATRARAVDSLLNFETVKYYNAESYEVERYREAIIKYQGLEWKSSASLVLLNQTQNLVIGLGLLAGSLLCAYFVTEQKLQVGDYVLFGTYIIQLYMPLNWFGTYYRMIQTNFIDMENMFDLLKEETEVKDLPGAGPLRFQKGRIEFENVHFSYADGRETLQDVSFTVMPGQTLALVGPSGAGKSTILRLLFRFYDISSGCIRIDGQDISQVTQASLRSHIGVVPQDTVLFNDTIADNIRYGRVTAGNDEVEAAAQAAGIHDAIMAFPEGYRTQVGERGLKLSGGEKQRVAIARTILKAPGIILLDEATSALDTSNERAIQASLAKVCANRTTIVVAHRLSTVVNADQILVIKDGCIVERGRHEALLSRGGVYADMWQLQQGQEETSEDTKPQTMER
A short description of experiment [11]: promoters of myeloid differentiation in arrested cells, primary screen, cell-based, GFP/MAC1 double positive, flow cytometry, validation set (AID 588685;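 active = differentiation response of at least 50%, scaled between solvent and reference control, from cells with both markers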;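 note: compound exposure lasts four days before antibody staining and flow analysis; 0% = DMSO wells and 100% = 5 µM fulvestrant positive control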). The following applies: ER-HoxA9 marrow cells, stronger effect = higher value, normalized: vehicle 0, fulvestrant 100.

Sequence of Beta-adrenergic receptor kinase 1 (Homo sapiens) (P25098 whole entry, looked up): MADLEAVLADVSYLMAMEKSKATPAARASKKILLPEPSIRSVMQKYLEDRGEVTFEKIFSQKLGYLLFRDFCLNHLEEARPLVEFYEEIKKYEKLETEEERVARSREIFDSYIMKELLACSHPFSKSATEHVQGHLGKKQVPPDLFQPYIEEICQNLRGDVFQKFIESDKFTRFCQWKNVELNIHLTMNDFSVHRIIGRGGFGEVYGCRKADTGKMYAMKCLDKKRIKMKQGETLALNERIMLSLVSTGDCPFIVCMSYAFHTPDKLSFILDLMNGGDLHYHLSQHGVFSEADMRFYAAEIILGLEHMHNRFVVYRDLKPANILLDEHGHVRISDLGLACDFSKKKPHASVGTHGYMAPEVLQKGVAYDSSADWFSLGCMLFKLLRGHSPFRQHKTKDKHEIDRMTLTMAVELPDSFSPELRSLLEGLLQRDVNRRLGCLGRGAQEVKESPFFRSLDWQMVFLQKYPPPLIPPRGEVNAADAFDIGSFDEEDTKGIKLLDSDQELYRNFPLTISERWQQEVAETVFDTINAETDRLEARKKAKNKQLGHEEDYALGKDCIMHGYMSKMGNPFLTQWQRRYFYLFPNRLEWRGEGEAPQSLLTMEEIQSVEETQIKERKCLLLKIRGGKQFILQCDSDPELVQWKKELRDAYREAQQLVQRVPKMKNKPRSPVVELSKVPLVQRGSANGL

Compound `Cc1ccc(P(=O)(CSC(=N)N)c2ccc(C)cc2)cc1` showed a double positive events in experiment [1] of 60.2%. The vesicle binding response in experiment [1] is 155% (inactive). Besides, the inhibition in [2] is 4.27% (inactive); in experiment [6] it was 2.42% (inactive); in experiment [10] it was 35% (inactive). Moreover, the superoxide response (% of plate) in experiment [3] is 95% (inactive). Also, in experiment [4], the aptamer binding inhibition is 8% (inactive). The results for the response in experiment [5] and in experiment [7] were 1.61% (inactive) and -0.71% (inactive), respectively. Further, in experiment [8], the binding (% of control) was 104% (inactive). Besides, the efflux inhibition (fraction of control) in experiment [9] was 0.3 (inactive). For the same compound, in experiment [11], the differentiation response was 4.2% (inactive).
Take `Cc1ccc(C(=O)N2CC3(C(C)C)CN(C(=O)c4ccc(C)cc4)CC(C(C)C)(C2)C3=O)cc1`: the double positive events in experiment [1] came to 59.7%. The vesicle binding response in experiment [1] was 224% (inactive). In addition, the inhibition in experiment [2] was -30.5% (inactive); in experiment [6], 14.1% (inactive); in experiment [10] it was 5% (inactive). The superoxide response (% of plate) in experiment [3] is 97.1% (inactive). Also, the aptamer binding inhibition in [4] was 3% (inactive). Moreover, the response in [5] was 24.4% (inactive); in experiment [7] it was -0.93% (inactive). The binding (% of control) in [8] is 99.1% (inactive). For the same compound, in [9], the efflux inhibition (fraction of control) was 0.76 (active). Also, the differentiation response in [11] is 7.2% (inactive).
`CCN(CC)CCN1C(=O)C(=O)/C(=C(/O)c2c(C)[nH]c(C(=O)OC)c2C)C1c1cccnc1` (configuration not stated) showed a double positive events in [1] of 60.5%. Besides, the vesicle binding response in experiment [1] is 235% (inactive). Besides, the inhibition in experiment [2] is -19.5% (inactive); in experiment [6], 0.35% (inactive); in [10] it was 9% (inactive). In experiment [3], the superoxide response (% of plate) was 95.2% (inactive). Also, the aptamer binding inhibition in experiment [4] is 4% (inactive). Further, the response in experiment [5] was 13.3% (inactive); in experiment [7], -2.49% (inactive). Moreover, the binding (% of control) in [8] is 103% (inactive). Moreover, the efflux inhibition (fraction of control) in experiment [9] is 0.05 (inactive). Moreover, the differentiation response in experiment [11] was -12% (inactive).
`Oc1ccc(Oc2ncc(Cl)cc2Cl)cc1` had a double positive events in experiment [1] of 61.9%. The vesicle binding response in experiment [1] is 223% (inactive). The inhibition was -3.67% (inactive) in experiment [2], -4.55% (inactive) in experiment [6] and 6% (inactive) in [10]. Besides, the superoxide response (% of plate) in experiment [3] was 73.7% (inactive). Also, the aptamer binding inhibition in experiment [4] was 2% (inactive). In addition, the response in [5] is -11% (inactive); in [7], 8.39% (inactive). Also, the binding (% of control) in experiment [8] is 107% (inactive). Also, the efflux inhibition (fraction of control) in experiment [9] is 0.12 (inactive). Moreover, the differentiation response in [11] is -12.9% (inactive).
Compound `COC(=O)c1cc(-c2c(C)oc3cc(OC)ccc3c2=O)c(C)o1` gave a double positive events in experiment [1] of 59.2%. For the same compound, the vesicle binding response in experiment [1] was 199% (inactive). In addition, the values for the inhibition in experiment [2], in experiment [6] and in experiment [10] were 2.3% (inactive), 2.24% (inactive) and 8% (inactive), respectively. Moreover, the superoxide response (% of plate) in experiment [3] was 96.8% (inactive). In addition, in experiment [4], the aptamer binding inhibition is 1% (inactive). In addition, the response in experiment [5] is 7.03% (inactive); in experiment [7], 1.93% (inactive). The binding (% of control) in experiment [8] is 105% (inactive). In addition, in experiment [9], the efflux inhibition (fraction of control) was -0.1 (inactive). The differentiation response in [11] is 18.4% (inactive).
`COc1cccc(N2CC34C=CC(O3)C(C(=O)O)C4C2=O)c1` (configuration not stated): in experiment [1], the double positive events is 60.2%. Moreover, in [1], the vesicle binding response was 168% (inactive). Further, the inhibition in experiment [2] is -19.5% (inactive); in [6], 28.1% (inactive); in experiment [10], 3% (inactive). In [3], the superoxide response (% of plate) is 97.6% (inactive). Further, the aptamer binding inhibition in experiment [4] was 0% (inactive). Also, the response in [5] was -21.5% (inactive); in [7], -2.62% (inactive). Also, in [8], the binding (% of control) was 102% (inactive). In experiment [9], the efflux inhibition (fraction of control) was 0.08 (inactive). For the same compound, the differentiation response in [11] is 44% (inactive).
`CCOc1ccccc1Oc1coc2cc(OCC(=O)O)ccc2c1=O` displayed a double positive events in experiment [1] of 63.5%. Also, the vesicle binding response in [1] was 156% (inactive). Further, the inhibition in experiment [2] is 1.44% (inactive); in experiment [6], -11% (inactive); in [10], -2% (inactive). Also, the superoxide response (% of plate) in experiment [3] was 111% (inactive). The aptamer binding inhibition in experiment [4] is 10% (inactive). Besides, the response in [5] was -21.7% (inactive); in experiment [7], 5.03% (inactive). For the same compound, in experiment [8], the binding (% of control) was 106% (inactive). Moreover, the efflux inhibition (fraction of control) in [9] is -0.09 (inactive). In experiment [11], the differentiation response was -8.93% (inactive).
As for `CC1/C(=C\c2ccc(Cl)cc2)C(=O)C2CC1C2(C)C` (configuration not stated), in experiment [1], the double positive events amounted to 60.1%. In experiment [1], the vesicle binding response is 168% (inactive). The inhibition is -3.16% (inactive) in experiment [2], -1.54% (inactive) in experiment [6] and 9% (inactive) in [10]. The superoxide response (% of plate) in experiment [3] was 94.9% (inactive). For the same compound, in experiment [4], the aptamer binding inhibition is 2% (inactive). Moreover, the values for the response in experiment [5] and in [7] were -15.2% (inactive) and 0.95% (inactive), respectively. In addition, the binding (% of control) in experiment [8] is 99.9% (inactive). In addition, the efflux inhibition (fraction of control) in [9] was 0.05 (inactive). In addition, the differentiation response in experiment [11] was -5.6% (inactive).
Compound `OCC1(CCOc2ccccc2)CCN(CCCn2cccn2)CC1` yielded a double positive events in [1] of 62.6%. For the same compound, the vesicle binding response in [1] is 287% (inactive). Besides, the inhibition was 11.9% (inactive) in experiment [2], -9.04% (inactive) in experiment [6] and 4% (inactive) in experiment [10]. Besides, the superoxide response (% of plate) in experiment [3] was 86.7% (inactive). Further, in experiment [4], the aptamer binding inhibition was 0% (inactive). Besides, the response in [5] was 22.2% (inactive); in experiment [7] it was 3.24% (inactive). In addition, in experiment [8], the binding (% of control) was 101% (inactive). The efflux inhibition (fraction of control) in experiment [9] was -0.39 (inactive). Besides, the differentiation response in experiment [11] was 7.2% (inactive).
`COc1cccc(OC)c1C(=O)Nc1nc2ccc([N+](=O)[O-])cc2s1` came in with a double positive events in [1] of 60.8%. In experiment [1], the vesicle binding response is 91.9% (inactive). The inhibition in experiment [2] is -14.5% (inactive); in experiment [6], 10.3% (inactive); in experiment [10], 8% (inactive). For the same compound, the superoxide response (% of plate) in experiment [3] was 101% (inactive). Further, the aptamer binding inhibition in [4] is -2% (inactive). The results for the response in experiment [5] and in experiment [7] were 4.56% (inactive) and 1.22% (inactive), respectively. Moreover, the binding (% of control) in experiment [8] was 101% (inactive). Also, in experiment [9], the efflux inhibition (fraction of control) is 0.005 (inactive). For the same compound, the differentiation response in experiment [11] is -3.11% (inactive).
`Cc1csc(-c2coc3cc(O)cc(C)c3c2=O)n1` displayed a double positive events in [1] of 63.8%. Also, the vesicle binding response in experiment [1] was 138% (inactive). The inhibition in experiment [2] is 2.3% (inactive); in experiment [6], 13.4% (inactive); in experiment [10], 17% (inactive). Further, the superoxide response (% of plate) in experiment [3] is 119% (inactive). Also, the aptamer binding inhibition in experiment [4] was 2% (inactive). Moreover, the response in experiment [5] is 0.13% (inactive); in experiment [7], -4.09% (inactive). Also, the binding (% of control) in experiment [8] is 97.4% (inactive). For the same compound, in experiment [9], the efflux inhibition (fraction of control) was -0.03 (inactive). Also, the differentiation response in experiment [11] was 2.4% (inactive).

What is called inhibition is the change of the read-out against control, counted positive when it falls.
